Measurements taken from the supplement of paper PMC11732987, “Enantioselective OTUD7B fragment discovery through chemoproteomics screening and high-throughput optimisation” (Communications Chemistry, 2025).
Values without a mark were called inactive.

Experiments:
Test in all cases: log2 ratio of Biotin-Ahx-Ub-VS probe labelling (fragment/DMSO); higher = less target engagement (more negative = stronger competition), active = hit call of the paper (q ≤ 0.05, log2 ratio ≤ -1)
Conditions in all cases: compound concentration: 200 uM; treatment time: 3 h
USP9X = USP9X (UniProt Q93008)
Procedure, shortened: (§1)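 HEK293T lysate in Tris/CHAPS/IGEPAL buffer with protease inhibitors (495 µg per sample) was given fragment at 200 µM or vehicle for 3 h, in triplicate. It then received Biotin-Ahx-Ub-VS at 0.5 µM final for 1 h. Labelled DUBs were NeutrAvidin-enriched, digested with LysC and trypsin, and run by diaPASEF LC-MS/MS. Values are average log2 fragment/vehicle ratios by unpaired t-test on global-median-normalised Spectronaut quantities of proteins with ≥2 unique peptides.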

UniProt O00487 = target: UniProt O00487
Procedure, shortened: as §1

UniProt O00507 = target: UniProt O00507
Procedure, shortened: as §1

UniProt P51784 = target: UniProt P51784
Procedure, shortened: as §1

UniProt Q5T2D3 = target: T1, UniProt Q5T2D3
T1 sequence (whole entry): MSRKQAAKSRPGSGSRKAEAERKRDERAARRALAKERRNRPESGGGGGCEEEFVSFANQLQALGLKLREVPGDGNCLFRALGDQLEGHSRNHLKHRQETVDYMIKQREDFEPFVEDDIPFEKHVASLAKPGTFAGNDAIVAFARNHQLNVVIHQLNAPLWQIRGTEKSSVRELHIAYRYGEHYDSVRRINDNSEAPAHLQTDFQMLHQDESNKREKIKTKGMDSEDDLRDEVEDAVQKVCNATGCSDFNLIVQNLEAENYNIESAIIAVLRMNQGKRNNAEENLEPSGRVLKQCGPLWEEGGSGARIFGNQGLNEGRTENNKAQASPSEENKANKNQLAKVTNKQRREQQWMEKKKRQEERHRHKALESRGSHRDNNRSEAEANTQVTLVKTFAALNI
Procedure, shortened: as §1

UniProt Q8TE49 = target: T2, UniProt Q8TE49
T2 sequence (whole entry): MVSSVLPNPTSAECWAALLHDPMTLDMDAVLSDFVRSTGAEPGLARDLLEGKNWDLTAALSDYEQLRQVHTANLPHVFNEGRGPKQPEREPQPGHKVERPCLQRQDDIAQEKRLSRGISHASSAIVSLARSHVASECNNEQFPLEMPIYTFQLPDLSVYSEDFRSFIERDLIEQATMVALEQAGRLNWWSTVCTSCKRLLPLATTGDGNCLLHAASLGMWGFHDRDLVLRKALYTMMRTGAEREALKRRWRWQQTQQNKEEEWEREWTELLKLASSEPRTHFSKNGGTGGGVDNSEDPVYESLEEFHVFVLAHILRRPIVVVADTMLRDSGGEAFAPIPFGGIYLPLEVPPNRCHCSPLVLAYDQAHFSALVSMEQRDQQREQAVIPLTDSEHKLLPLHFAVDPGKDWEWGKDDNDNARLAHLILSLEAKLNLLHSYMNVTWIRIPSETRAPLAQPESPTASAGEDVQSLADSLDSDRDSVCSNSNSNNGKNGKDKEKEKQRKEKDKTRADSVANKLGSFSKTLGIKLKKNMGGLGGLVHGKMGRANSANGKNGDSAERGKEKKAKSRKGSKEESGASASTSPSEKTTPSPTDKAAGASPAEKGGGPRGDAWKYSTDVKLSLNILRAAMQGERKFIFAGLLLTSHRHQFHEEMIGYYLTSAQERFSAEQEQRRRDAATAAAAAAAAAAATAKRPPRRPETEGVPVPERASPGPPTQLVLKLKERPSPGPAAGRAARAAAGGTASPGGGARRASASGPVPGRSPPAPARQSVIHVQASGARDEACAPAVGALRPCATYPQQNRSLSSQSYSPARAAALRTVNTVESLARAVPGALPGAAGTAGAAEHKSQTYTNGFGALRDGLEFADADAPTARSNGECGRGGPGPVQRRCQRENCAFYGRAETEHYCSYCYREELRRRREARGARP
Procedure, shortened: as §1

UniProt Q9P2H5 = target: T3, UniProt Q9P2H5
T3 sequence (whole entry): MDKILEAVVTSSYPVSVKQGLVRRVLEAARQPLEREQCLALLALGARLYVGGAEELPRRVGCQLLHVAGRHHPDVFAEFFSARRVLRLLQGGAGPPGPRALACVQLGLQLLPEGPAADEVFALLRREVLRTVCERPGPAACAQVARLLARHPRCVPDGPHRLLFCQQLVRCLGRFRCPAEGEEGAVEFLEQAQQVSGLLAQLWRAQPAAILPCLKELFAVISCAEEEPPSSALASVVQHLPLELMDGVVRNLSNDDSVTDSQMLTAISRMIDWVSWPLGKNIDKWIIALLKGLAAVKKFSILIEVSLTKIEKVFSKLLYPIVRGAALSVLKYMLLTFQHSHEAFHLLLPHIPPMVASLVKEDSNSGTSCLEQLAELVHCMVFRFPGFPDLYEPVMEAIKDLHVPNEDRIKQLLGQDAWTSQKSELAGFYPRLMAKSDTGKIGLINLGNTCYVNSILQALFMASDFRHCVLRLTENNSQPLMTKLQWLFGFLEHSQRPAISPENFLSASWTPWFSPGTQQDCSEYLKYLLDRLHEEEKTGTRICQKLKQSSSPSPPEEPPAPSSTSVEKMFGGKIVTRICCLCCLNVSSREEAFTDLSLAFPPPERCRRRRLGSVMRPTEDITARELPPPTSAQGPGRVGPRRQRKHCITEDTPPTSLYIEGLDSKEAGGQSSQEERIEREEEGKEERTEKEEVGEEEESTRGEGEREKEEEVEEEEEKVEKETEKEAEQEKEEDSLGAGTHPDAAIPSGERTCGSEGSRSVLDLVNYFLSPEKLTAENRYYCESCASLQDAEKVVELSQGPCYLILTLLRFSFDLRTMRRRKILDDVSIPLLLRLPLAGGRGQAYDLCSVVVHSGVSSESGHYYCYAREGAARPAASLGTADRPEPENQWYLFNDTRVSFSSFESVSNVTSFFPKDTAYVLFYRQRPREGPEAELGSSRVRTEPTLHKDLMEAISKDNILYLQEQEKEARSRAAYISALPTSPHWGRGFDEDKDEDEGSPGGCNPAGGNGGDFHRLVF
Procedure, shortened: as §1

UniProt Q9UGI0 = target: T4, UniProt Q9UGI0
T4 sequence (whole entry): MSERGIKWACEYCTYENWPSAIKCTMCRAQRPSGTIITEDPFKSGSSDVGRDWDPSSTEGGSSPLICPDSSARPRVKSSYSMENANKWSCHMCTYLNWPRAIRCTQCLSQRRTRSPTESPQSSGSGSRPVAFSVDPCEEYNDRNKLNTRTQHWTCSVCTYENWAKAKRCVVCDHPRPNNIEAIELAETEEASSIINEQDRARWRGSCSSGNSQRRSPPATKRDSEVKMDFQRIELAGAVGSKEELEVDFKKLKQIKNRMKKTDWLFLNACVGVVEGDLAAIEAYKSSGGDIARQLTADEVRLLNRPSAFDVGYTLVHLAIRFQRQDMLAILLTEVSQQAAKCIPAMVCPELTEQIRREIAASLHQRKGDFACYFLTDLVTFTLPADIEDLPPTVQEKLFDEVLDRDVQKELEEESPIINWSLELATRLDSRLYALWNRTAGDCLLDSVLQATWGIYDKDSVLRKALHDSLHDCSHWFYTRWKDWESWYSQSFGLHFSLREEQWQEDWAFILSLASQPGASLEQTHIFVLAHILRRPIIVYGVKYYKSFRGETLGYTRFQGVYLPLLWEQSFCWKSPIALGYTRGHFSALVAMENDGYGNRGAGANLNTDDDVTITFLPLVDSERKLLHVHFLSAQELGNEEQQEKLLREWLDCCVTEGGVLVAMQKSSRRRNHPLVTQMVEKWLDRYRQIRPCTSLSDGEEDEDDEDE
Procedure, shortened: as §1

YOD1 = target: T5, YOD1 (UniProt Q5VVQ6)
T5 sequence (whole entry): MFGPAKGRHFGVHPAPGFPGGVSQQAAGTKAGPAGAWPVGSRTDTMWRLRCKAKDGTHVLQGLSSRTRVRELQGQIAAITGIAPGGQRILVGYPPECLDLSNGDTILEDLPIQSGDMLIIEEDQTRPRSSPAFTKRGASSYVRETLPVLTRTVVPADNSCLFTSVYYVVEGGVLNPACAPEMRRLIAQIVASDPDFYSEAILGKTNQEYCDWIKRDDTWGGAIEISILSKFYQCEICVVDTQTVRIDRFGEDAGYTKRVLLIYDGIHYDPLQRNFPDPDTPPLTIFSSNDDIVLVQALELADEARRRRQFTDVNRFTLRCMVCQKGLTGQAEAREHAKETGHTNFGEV
Procedure, shortened: as §1

Sequence of UniProt P51784 (P51784 whole entry): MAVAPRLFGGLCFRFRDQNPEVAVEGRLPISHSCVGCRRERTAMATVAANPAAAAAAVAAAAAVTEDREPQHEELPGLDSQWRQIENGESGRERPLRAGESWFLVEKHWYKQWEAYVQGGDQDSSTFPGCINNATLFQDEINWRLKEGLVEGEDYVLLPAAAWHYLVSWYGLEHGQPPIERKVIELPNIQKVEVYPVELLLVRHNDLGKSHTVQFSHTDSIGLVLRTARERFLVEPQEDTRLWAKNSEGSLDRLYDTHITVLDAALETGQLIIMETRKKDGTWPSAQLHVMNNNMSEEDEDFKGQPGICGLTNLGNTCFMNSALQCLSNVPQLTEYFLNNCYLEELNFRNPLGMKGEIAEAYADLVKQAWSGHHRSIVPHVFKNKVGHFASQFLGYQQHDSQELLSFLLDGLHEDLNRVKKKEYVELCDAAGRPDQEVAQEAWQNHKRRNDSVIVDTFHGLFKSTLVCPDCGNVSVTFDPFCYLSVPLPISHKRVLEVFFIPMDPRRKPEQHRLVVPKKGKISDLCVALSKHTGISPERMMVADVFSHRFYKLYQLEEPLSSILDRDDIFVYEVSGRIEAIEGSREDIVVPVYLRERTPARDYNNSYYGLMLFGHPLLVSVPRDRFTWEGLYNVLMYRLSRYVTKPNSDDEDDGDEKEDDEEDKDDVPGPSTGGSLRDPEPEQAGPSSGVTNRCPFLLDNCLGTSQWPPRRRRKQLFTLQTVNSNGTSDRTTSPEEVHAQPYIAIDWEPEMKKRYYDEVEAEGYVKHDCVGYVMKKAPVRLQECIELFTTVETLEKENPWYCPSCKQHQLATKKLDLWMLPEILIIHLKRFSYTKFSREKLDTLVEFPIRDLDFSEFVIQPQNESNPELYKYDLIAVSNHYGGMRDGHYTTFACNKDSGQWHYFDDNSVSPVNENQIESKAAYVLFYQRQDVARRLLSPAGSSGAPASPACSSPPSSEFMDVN
Sequence of USP9X (Q93008 whole entry, the tested form may be a part): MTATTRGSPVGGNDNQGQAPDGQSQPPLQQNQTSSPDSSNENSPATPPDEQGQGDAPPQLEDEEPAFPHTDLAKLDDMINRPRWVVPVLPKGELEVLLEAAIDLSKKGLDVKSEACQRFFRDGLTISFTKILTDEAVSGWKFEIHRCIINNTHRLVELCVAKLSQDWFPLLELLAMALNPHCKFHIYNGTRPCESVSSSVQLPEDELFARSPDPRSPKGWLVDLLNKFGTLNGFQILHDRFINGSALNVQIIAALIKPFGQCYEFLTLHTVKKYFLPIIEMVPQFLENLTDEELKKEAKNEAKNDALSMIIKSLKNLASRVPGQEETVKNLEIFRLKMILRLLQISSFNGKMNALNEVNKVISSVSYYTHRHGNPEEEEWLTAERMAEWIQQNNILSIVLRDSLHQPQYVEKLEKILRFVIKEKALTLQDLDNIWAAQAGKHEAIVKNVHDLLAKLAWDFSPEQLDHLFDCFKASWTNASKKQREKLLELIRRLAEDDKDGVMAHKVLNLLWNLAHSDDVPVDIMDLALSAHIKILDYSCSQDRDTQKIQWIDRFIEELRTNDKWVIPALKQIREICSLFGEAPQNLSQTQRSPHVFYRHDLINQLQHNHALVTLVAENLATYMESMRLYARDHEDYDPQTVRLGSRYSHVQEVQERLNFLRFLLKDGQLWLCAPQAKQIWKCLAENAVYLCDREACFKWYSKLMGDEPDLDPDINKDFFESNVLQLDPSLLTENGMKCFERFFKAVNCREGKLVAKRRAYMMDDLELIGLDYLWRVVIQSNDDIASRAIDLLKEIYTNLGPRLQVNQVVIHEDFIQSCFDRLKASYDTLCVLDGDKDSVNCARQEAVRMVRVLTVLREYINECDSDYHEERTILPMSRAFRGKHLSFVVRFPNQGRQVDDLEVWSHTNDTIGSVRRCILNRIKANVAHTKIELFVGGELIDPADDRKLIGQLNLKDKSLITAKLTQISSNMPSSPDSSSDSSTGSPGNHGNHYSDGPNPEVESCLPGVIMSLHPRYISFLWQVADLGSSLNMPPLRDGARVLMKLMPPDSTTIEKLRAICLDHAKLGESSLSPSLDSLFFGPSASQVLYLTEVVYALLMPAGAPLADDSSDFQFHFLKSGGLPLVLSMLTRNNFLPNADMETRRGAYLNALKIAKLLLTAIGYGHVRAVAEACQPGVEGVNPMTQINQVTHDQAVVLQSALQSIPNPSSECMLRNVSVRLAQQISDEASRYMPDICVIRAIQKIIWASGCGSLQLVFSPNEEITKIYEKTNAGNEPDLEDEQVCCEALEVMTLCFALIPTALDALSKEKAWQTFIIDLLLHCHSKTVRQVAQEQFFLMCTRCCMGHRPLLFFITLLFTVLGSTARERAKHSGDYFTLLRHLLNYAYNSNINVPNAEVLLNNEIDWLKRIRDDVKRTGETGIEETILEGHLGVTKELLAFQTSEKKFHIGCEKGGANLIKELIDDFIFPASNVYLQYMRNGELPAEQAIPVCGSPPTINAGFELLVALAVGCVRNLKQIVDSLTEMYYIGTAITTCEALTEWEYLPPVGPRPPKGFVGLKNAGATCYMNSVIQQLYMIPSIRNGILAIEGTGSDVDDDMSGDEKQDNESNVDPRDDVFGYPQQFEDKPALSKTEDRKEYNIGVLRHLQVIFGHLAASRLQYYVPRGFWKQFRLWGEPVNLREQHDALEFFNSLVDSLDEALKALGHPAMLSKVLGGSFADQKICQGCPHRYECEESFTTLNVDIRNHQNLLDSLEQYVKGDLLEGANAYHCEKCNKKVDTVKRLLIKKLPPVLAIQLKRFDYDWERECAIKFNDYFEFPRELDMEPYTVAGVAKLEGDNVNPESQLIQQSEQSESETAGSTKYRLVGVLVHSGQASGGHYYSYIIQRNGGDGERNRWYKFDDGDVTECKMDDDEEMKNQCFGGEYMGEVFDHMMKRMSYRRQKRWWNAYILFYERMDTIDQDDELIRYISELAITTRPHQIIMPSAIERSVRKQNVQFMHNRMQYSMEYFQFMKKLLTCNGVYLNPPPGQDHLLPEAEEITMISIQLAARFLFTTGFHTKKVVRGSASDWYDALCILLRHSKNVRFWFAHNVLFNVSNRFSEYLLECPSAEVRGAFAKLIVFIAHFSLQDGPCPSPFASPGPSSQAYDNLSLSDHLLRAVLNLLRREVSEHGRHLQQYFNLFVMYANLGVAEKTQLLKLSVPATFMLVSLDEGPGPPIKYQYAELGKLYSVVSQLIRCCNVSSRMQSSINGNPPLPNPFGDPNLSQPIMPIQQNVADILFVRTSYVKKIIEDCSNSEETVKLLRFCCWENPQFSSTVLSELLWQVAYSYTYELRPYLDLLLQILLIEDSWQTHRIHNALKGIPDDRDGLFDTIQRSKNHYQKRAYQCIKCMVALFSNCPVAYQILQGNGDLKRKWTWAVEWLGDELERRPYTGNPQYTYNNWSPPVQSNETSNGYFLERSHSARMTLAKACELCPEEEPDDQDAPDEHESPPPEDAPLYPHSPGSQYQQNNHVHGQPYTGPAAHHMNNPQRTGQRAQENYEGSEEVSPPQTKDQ
Sequence of UniProt O00487 (O00487 whole entry): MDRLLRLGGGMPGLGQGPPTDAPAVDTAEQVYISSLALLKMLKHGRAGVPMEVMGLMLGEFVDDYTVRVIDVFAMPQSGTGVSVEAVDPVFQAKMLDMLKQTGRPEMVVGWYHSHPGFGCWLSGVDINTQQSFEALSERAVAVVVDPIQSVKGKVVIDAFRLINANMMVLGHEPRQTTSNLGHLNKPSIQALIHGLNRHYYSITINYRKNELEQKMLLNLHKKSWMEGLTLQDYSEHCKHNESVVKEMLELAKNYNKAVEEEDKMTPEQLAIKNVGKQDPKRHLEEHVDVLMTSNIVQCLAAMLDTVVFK

CC1(NC(=O)CCl)CCS(=O)(=O)C1 (centres undefined)
log2 ratio of Biotin-Ahx-Ub-VS probe labelling (USP9X): -0.847 | log2 ratio of Biotin-Ahx-Ub-VS probe labelling (UniProt O00487): -0.00664 | log2 ratio of Biotin-Ahx-Ub-VS probe labelling (UniProt O00507): -0.402 | log2 ratio of Biotin-Ahx-Ub-VS probe labelling (UniProt P51784): -0.612 | log2 ratio of Biotin-Ahx-Ub-VS probe labelling (UniProt Q5T2D3): -0.858 | log2 ratio of Biotin-Ahx-Ub-VS probe labelling (UniProt Q8TE49): -1.44 (active) | log2 ratio of Biotin-Ahx-Ub-VS probe labelling (UniProt Q9P2H5): -0.61 | log2 ratio of Biotin-Ahx-Ub-VS probe labelling (UniProt Q9UGI0): -0.698 | log2 ratio of Biotin-Ahx-Ub-VS probe labelling (YOD1): -0.754
